# Source: PubChem (NMMLSC)
# Most compounds without a hit are left out; they make up all but 1.2% or so of the library.
# FPRL1 ligand = human FPRL1 ligands by binding competition, primary screen, cell-based, FPR counter-screen, flow cytometry; FPRL1-expressing cells, fluorescent ligand binding inhibition; inhibition, % (no concentration beside the values); hit rate 0.3% among 24,000;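 note: 0% = buffer alone and 100% = receptor blocker peptide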
# FPR binder = human FPR ligands by binding competition, primary screen, cell-based, FPRL1 counter-screen, flow cytometry; fMet-Leu-Phe receptor (Homo sapiens), P21462; FPR-expressing cells, fluorescent ligand binding; inhibition, % (no concentration beside the values); hit rate 0.74% among 24,000; AID 440, 2006;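 note: 0% = buffer wells and 100% = receptor blocker peptide wells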
# Target sequence (P21462 whole entry, looked up): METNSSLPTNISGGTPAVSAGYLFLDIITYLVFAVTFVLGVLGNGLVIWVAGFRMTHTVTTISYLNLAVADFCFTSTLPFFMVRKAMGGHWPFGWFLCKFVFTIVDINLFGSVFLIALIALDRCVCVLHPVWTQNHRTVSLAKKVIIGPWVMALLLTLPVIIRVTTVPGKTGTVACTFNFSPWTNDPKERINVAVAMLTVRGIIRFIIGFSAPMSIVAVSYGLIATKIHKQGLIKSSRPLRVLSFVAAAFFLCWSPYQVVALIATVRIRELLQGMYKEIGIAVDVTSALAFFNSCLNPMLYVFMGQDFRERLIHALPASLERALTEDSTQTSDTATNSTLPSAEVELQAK
# QS inhibitor = S. aureus quorum sensing inhibitors, primary screen, RNAIII-GFP reporter, flow cytometry; S. aureus RN6390 RNAIII-GFP reporter, AIP-induced, flow cytometry 3 h; inhibition, % at 2 µM; AID 527, 2006; hit rate 0.3% among 24,000;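 active = share of bacteria positive for the green fluorescent reporter and its mean brightness both inhibited by 50% or more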;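 note: 0% = AIP-stimulated control and 100% = unstimulated bacteria without AIP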
# An asterisk follows results filed as active; ? = inconclusive; . = not tested or not shown. Cut-off read from the data, not from the text of the source, unless noted: active = inhibition above about 30%; inconclusive = no clear call, values can overlap the other calls; inactive = below that.
SMILES,FPRL1 ligand,FPR binder,QS inhibitor
COc1cccc(C2C(C(=O)c3sc(C)nc3C)=C(O)C(=O)N2CCN2CCOCC2)c1 (configuration not stated),-2,1,.
CCC(C)(C(=O)NC1CCCCC1)N(Cc1ccco1)C(=O)c1ccc2c(c1)OCO2 (configuration not stated),-1,6,0
COc1cc2c3c(c1)/C(=C1/SC(NC(C)=O)=NC1=O)C(=O)N3C(C)(C)C=C2C,11,30*,-1
O=C(CC(C(=O)N1CCc2ccccc21)n1ccnc1)N1CCc2ccccc2C1 (configuration not stated),4,6,10
Cc1ccc(-n2c(Cn3cnc4ccccc43)nnc2SCC(=O)O)cc1,8,8,-2
Cc1cc(=O)oc2ccc(OCC(=O)N(Cc3ccc(F)cc3)Cc3ccco3)cc12,3,-2,0
O=C(OCC#CCSc1nc2ccccc2s1)c1ccco1,2,-5,-1
O=C(Nc1ccc2c(c1)OCCO2)C1CCCN(S(=O)(=O)c2cnc[nH]2)C1 (configuration not stated),-3,-2,-2
COc1ccc(OC)c(Nc2nc(-c3cccs3)cs2)c1,1,-4,8
Cc1cccn2c(=O)c3cc(C(=O)NC(C)c4ccccc4)c(=N)n(CCCn4ccnc4)c3nc12 (configuration not stated),5,-6,2
CC(C)Oc1ccc(C2C(C(=O)c3ccco3)=C(O)C(=O)N2Cc2cccnc2)cc1 (configuration not stated),-2,16,.
Cc1cc(C(=O)OCC(=O)N2c3ccccc3CC2C)c(C)o1 (configuration not stated),2,8,1
CCOC(=O)C(C(C)=O)c1c(Br)c(O)c(O)c2c(C(=O)c3ccc(C)cc3)coc12 (configuration not stated),.,.,3
Cc1ccc(NS(=O)(=O)c2ccc(NC(=O)[C@@H]3CCCC[C@@H]3C(=O)O)cc2)c(C)c1,6,-3,.
O=C(N1CCOCC1)N1CCC(NC(=O)C23CC4CC(CC(C4)C2)C3)CC1,5,-4,0
CCOc1cccc(/C(O)=C2/C(=O)C(=O)N(CCOC)C2c2ccc(C)o2)c1 (configuration not stated),-11,51*,.
CSCCC1C(C#N)=C(N)Oc2n[nH]c(-c3cccs3)c21 (configuration not stated),6,30*,9
O=C(CSc1ncnc2c1nnn2Cc1ccccc1F)N1CCN(c2ccccc2)CC1,15,18,11
COc1cccc(N2C(=O)C3ON(c4ccccc4)C(c4cccs4)C3C2=O)c1 (configuration not stated),-3,39*,-1
CCCCN(CC)CCNC(=O)c1cc2c(C)nc3ccccc3c2o1,-1,-3,1
COC(=O)Cn1nc(-c2ccccc2)c2ccccc21,5,2,4
Nc1c(C(O)(C(F)(F)F)C(F)(F)F)ccc2ccccc12,-15,-12,63*
COc1cccc(-c2nn(C)c3sc(C(=O)Nc4ccc5c(c4)OCCO5)cc23)c1,5,6,82*
CCOC(=O)c1c(N)nn(C(=O)C(C)C)c1-c1ccccc1,2,-9,0
Cc1nc(N2CCc3ccccc32)[nH]c(=O)c1CCC(C)C,-6,-6,-2
SMILES,FPRL1 ligand,FPR binder,QS inhibitor
O=C(O)c1ccc(COc2c(F)c(F)c(F)c(F)c2F)o1,2,-6,-2
Cc1nc(C)c(C(=O)C2=C(O)C(=O)N(CCCn3ccnc3)C2c2ccc(Cl)cc2)s1 (configuration not stated),24,38*,.
CCCN1C(=O)c2cc(C(=O)NCc3ccc(OC)cc3)ccc2C1O (configuration not stated),-2,-3,2
CC(C)(C)NC(=O)c1sccc1C(=O)O,0,0,-3
O=S(=O)(c1cnc[nH]1)N1CCc2ccccc21,33*,?,0
O=C(NCCCN1CCN(c2ccc(F)cc2)CC1)c1cccc(N2CCCC2=O)c1,31*,-2,4
Cc1ccsc1C1C2=C(CC(C)(C)CC2=O)Nc2ncnn21 (configuration not stated),2,36*,-2
COc1ccc(Oc2ccc(/C=C/C(=O)c3cccc(OC)c3)cc2[N+](=O)[O-])cc1,.,.,-1
COc1cccc(C2C(C(=O)c3cccs3)=C(O)C(=O)N2CCCn2ccnc2)c1OC (configuration not stated),-1,32*,0
COc1cc(C2/C(=C(/O)c3ccc(F)cc3)C(=O)C(=O)N2CCCC(=O)O)ccc1O (configuration not stated),-2,-5,-4
CCc1ccc2[nH]c(=O)c(CN(CCCN3CCOCC3)C(=O)Nc3ccc(F)cc3)cc2c1,.,.,93*
COc1ccc(CCN(C)CCCC(C#N)(c2ccc(OC)c(OC)c2)C(C)C)cc1OC (configuration not stated),-2,-5,0
COc1ccc(-c2nnc(Nc3nc4c(OC)cccc4s3)o2)c(OC)c1,6,62*,-2
CCCC(=O)Nc1cc(-c2cn3cccnc3n2)ccc1OC,47*,-1,-4
O=C(NCc1ccccn1)C1CCC(=O)N1C1CCCC1 (configuration not stated),-2,-3,-2
COC(=O)C1=C(C)NC(=O)CC1c1cccc(Cl)c1Cl (configuration not stated),-6,3,8
c1ccc(-c2ccc(C(c3ccccc3)n3ccnc3)cc2)cc1 (configuration not stated),3,6,58*
CC(=O)NCc1ccc(C(=O)CSc2nnc(-c3ccncc3)n2Cc2ccccc2)o1,-2,-5,-2
CCOc1cc2c(cc1OCC)C(c1cc(OC)c(O)c(OC)c1)NCC2 (configuration not stated),-3,2,-6
CC(C)C(=O)N1CCN(c2nc(-c3ccccc3)c3c(c2C#N)CCCC3)CC1,-5,-5,57*
Cc1ccsc1C1C2=C(CCCC2=O)Nc2ncnn21 (configuration not stated),-2,9,0
O=c1cc(N2CCN(Cc3ccccc3)CC2)[nH]c(=O)n1Cc1ccc(F)cc1,4,6,6
Cc1nc2ccccc2c2oc(C(=O)N3CCc4ccccc43)cc12,26,38*,-2
O=C1SC(SC(=Nc2ccccc2)Nc2ccccc2)C(=O)N1c1ccccc1 (configuration not stated),.,.,-17
O=C(C1CC1)N1CCc2cc(S(=O)(=O)N(CCO)Cc3ccccc3)ccc21,-4,-3,3
SMILES,FPRL1 ligand,FPR binder,QS inhibitor
CCOc1ccccc1C1CC(c2ccc(Br)cc2)Nc2nc(N)nn21 (configuration not stated),-2,-5,0
Fc1cccc2sc(Nc3nnc(-c4ccccc4)o3)nc12,4,2,3
O=C(C1=C(O)C(=O)N(CCCN2CCOCC2)C1c1ccccn1)c1cccs1 (configuration not stated),-7,-2,.
CCN(CC)CCN1C(=O)C(=O)/C(=C(/O)c2c(C)[nH]c(C(=O)OC)c2C)C1c1ccc(OC)cc1 (configuration not stated),6,0,.
COc1ccc2cnn(-c3ccccc3)c(=O)c2c1OC,45*,36*,-1
COc1ccccc1C1/C(=C(/O)c2ccccc2)C(=O)C(=O)N1CCO (configuration not stated),-2,51*,-2
